Out of some 300,000 compounds screened, about 37,000 (12%) were called active. For the sample, actives were picked, then their nearest neighbours and some compounds at random. Unmarked numbers belong to inactive results. No stated cut-off is given here; in the data, active means max response mostly above about 13% (no sharp cut-off); inactive means mostly below about 14%.

This assay can be described thus: Cycloheximide Counterscreen for Small Molecule Inhibitors of Shiga Toxin. Further: read at 38.3 µM for the half of the compounds with a filed dose; 0% is about no effect. The note with it: cell reporter, cycloheximide protein synthesis inhibition counterscreen; hits give high values. For orientation: The purpose of a counterscreen is to sort out artefacts and off-target activity.
For `Cc1cc(C)cc(NC(=O)CN2C(=O)c3ccccc3C2=O)c1`, the max response was -2.91%.
As for `S=C(NCCc1ccccc1)Nc1ccccc1`, the figure is 52.7% (active); as for `CC(C)c1ccc2oc(=O)cc(CN3CCN(Cc4ccccc4)CC3)c2c1`, -1.81%.
In the case of `O=C1CCCC(O)=C1N=Nc1ccc2ncsc2c1` it was 49.2% (active); in that of `CC(=O)N(C)c1ccc(NC(=O)Nc2cccc3ccccc23)cc1`, 33% (active); in that of `O=C(COC(=O)c1cc2c(s1)CCCC2)NCc1ccccc1Cl`, -0.034%.
In the case of `Cc1ccc(CN(Cc2cccnc2)C(=S)Nc2cccc(Cl)c2C)cc1` it was 9.59%; in that of `COc1ccc(S(=O)(=O)N(C)CC(=O)N2CCCC2)cc1`, -3.08%; in that of `CC1CCCC(C)N1C(=O)CSc1nnnn1C1CCCC1` (stereo not given), 25.7% (active).
Consider `O=C(CSc1ccccc1)Nc1ccc(NC(=O)c2ccco2)cc1`, for which the max response was 16.6%.
Turning to `O=C(Oc1ccc([N+](=O)[O-])cc1)c1ccc2ccccc2n1`, the max response is 33.2% (active).
As for `CC(C)CNC(=O)C(=O)NCC(c1ccc2c(c1)OCO2)N1CCOCC1` (stereo not given), the figure is -4.38%.
On to `O=C(NNc1ncnc2c1cnn2-c1ccccc1)c1ccco1`, for which the max response was 9.27%.
As for `Cc1cccc(N(C(=O)c2sc(C)nc2C)C(C(=O)NCC2CCCO2)c2ccccc2)c1` (stereo not given), the figure is -2.65%; as for `CC(C)c1ccc(OCC(=O)N2CCCN(C)CC2)cc1`, 14.8%; as for `O=C(Nc1ccc(S(=O)(=O)N2CCCCCC2)cc1)c1c(F)cccc1F`, 16.3% (active).
Turning to `Cc1ccc(Cl)cc1NC(=O)C1CCCN(c2cnccn2)C1` (stereo not given), the max response is -5.58%.
As for `COc1ccc(CCNC(=O)C2CCCN(Cc3nc(-c4cccc(Cl)c4)oc3C)C2)cc1OC` (stereo not given), the figure is 6.92%; as for `CC(=O)NCCC(=O)Nc1cc(S(=O)(=O)N2CCCCC2)ccc1Oc1cccc(C)c1`, -3.52%; as for `Cc1nnc2n1N=C(c1ccccc1)CS2`, -4.21%.
Regarding `COc1ccc(CN(C)C(=O)Cc2ccsc2)c(OC)c1OC`, the max response was -2.85%.
As for `CCCNC(=O)NCc1ccc(N2CCCC2=O)cc1`, the figure is -2.06%.
As for `OCc1ccc(OCCCOc2cccc3cccnc23)cc1`, the figure is 1.36%; as for `CCCOc1ccc(-c2nc(N)n[nH]2)cc1`, 27.8% (active).
In the case of `CN1C(=O)c2ccc(C(=O)Nc3ccc(Br)cn3)cc2C1=O` it was 1.67%; in that of `Cc1nn(Cc2ccc(C(=O)N3N=C(C(F)F)CC3(O)C(F)F)cc2)c(C)c1[N+](=O)[O-]` (stereo not given), -2.42%; in that of `CC(N=Cc1nc(-c2ccccc2)oc1O)c1ccccc1` (stereo not given), 35.7% (active).
With `COc1cc(NC(=O)c2cccnc2SC)cc(OC)c1`, the max response was -1.86%.
Take `Cc1nnsc1C(=O)N/N=C/c1ccccc1Cl`: the max response is -0.513%.
As to `COCCNC(=S)N/N=C/c1c(C)[nH]c2ccccc12`, the max response is 8.43%.
For `COc1ccccc1N1CCN(C(=O)c2cc(=O)c3cc(C)cc(C)c3o2)CC1`, the max response is -2.78%.
In the case of `CSc1ccccc1NC(=O)c1ccc2c(c1)CCN2S(C)(=O)=O` it was 43.6% (active).
In the case of `O=C1CN(C(=O)c2cc(F)cc(F)c2)c2ccccc2N1` it was -6.12%.
As for `O=C(CSCc1ccccc1)Nc1ccccc1`, the figure is 54.4% (active); as for `CCOC(=O)c1ccc(NC(=O)c2ccc(NC(=O)C3CCCO3)cc2)cc1` (stereo not given), 13.9%.
Consider `COc1ccccc1C(=O)NC(CCSC)C(=O)NNC(=O)c1csc(N2CCOCC2)n1` (stereo not given), for which the max response was -1.29%.
In the case of `Cn1c(CCN2CCCC2)nc2cc(NS(=O)(=O)c3ccccc3)ccc21` it was 9.99%; in that of `COc1cccc(NC(=O)C(=O)c2cn(CC(=O)N3CCOCC3)c3ccccc23)c1`, 37.8% (active); in that of `O=C(COC(=O)CCC(=O)c1cccs1)NCc1ccco1`, 1.52%.
As for `COc1ccc(NC(=O)NN2CCN(C)CC2)c(OC)c1`, the figure is 0.309%.
In the case of `CCOC(=O)c1cc2n(c1N)-c1ccccc1C2=O` it was 16.1% (active).
For `O=C(CN1CCOCC1)Nc1c(Cl)cc(Cl)cc1Cl`, the max response was -2.9%.
As for `COc1ccccc1C(=O)N1CCNC(=O)C1CC(=O)Nc1ccc(Cl)cc1` (stereo not given), the figure is -1.23%; as for `Cn1c(SCC(=O)N2CCCc3ccccc32)nc2ccccc2c1=O`, -3.04%.
In the case of `Cc1cc(=O)n2nc(N3CCCC(C(=O)NCc4cccc(Cl)c4)C3)sc2n1` (stereo not given) it was -3.8%.
As for `CC(=O)Nc1ccc(SCC(=O)Nc2ccccc2Oc2ccccc2)cc1`, the figure is 0.468%; as for `COc1ccc(NC(=O)N2CCCC(c3nc(-c4ccc(F)cc4)no3)C2)cc1` (stereo not given), 27.8% (active).
As to `CCOC(=O)c1cccc(NC(=O)C2CCN(c3ncnc4c3nc3n4CCCCC3)CC2)c1`, the max response is -6.95%.
As for `COc1ccc(S(=O)(=O)N(C)CC(=O)Nc2ccc3c(c2)OCCO3)cc1OC`, the figure is 18.2% (active).
As for `CCC(NC(=O)C1CCCC1)c1ccc(C)cc1` (stereo not given), the figure is -1.61%; as for `NC(=O)C1CCN(CC(O)CSc2ccc(F)cc2)CC1` (stereo not given), -5.01%; as for `CC(NC(=O)CSc1nc2c(cc1C#N)CN(C)CC2)c1ccccc1` (stereo not given), -4.77%.
As for `CCC(C(=O)OCC(=O)Nc1c(Cl)cc(Cl)cc1Cl)c1ccccc1` (stereo not given), the figure is 1.18%.
`N#Cc1ccc(Cn2cc(C(=O)c3ccco3)c3ccccc32)cc1`: the max response is 21.7%.
As for `COC(=O)Cc1ccc(NC(=S)NCc2ccco2)cc1`, the figure is 10.2%; as for `O=C(Nc1ccccc1)c1ccccc1NC(=O)C(F)(F)F`, 11.2%.
In the case of `COc1cc(OC)cc(C(=O)OCC(=O)Nc2ccc(F)cc2F)c1` it was 1.53%; in that of `c1ccc(Cc2ccc(OCCn3ccnc3)cc2)cc1`, 12%.
For `Cc1nccc(-c2ccc(-n3c(C)ccc3C)cc2)n1`, the max response is 1.97%.
As for `CCOC(=O)N/N=C/c1cccnc1`, the figure is 11.3%; as for `O=C(COC(=O)/C=C/c1cccs1)NC1CCCCC1`, -0.796%.
As for `CC(CN1CCC(n2nccc2NC(=O)C2CCCC2)CC1)c1ccccc1` (stereo not given), the figure is -1.46%; as for `CC(=O)N1CCC(N(C(=O)Nc2ccc(Cl)cc2)C(C)C)CC1`, 9.65% (active).
As for `CN(C)c1cccc(C(=O)N2CCC(n3nccc3NC(=O)C3CCOC3)CC2)c1` (stereo not given), the max response is 5.41%.
As for `O=C(COC(=O)C1CC2C=CC1C2)Nc1ccccc1` (stereo not given), the figure is 27.3% (active); as for `COC(=O)c1ccc(NC(=O)CSc2nncn2-c2cccnc2)cc1`, 3.92%; as for `Cc1ccc(C(=O)NC2CC(C)(C)NC(C)(C)C2)c(C)c1`, -4.92%.
For `COc1cc(OC)c(OC)cc1CN1CCN(C(=O)c2cccc3ccccc23)CC1`, the max response is -0.856%.
In the case of `O=C(Cc1ccccc1)n1nc(-c2ccccc2)nc1NCc1ccco1`, the max response is 15.3% (active).
In the case of `CCc1nc(Nc2ccc3nccnc3c2)c2oc3ccccc3c2n1` it was 12.4% (active); in that of `COC(=O)c1ccccc1NC(=O)CSc1nnnn1C`, 3.16%; in that of `COc1cc(Cl)c(C)cc1NC(=O)CSc1nnc(-c2ccco2)n1CC(C)C`, -3.52%.
For `Cc1ccc(-n2nc3c(c2NC(=O)c2ccc4c(c2)OCO4)CSC3)c(C)c1`, the max response is -1.7%.
Take `Cc1cccc(-c2noc(CCC(=O)NC3CCCC3)n2)c1`: the max response is 2.28%.
As for `Cc1ccc(-c2nc(C)sc2CC(=O)OCC(=O)Nc2c(F)cccc2F)cc1`, the figure is 1.62%.
As for `CCc1ccc(Nc2nnc(SCC(=O)c3ccc4c(c3)NC(=O)CO4)s2)cc1`, the figure is 20.5% (active); as for `COc1ccccc1CC(=O)Nc1ccc([N+](=O)[O-])cc1OC`, -1.19%.
Turning to `Cc1ccc(-c2nnc(-c3ccc(NC(=O)c4cccs4)cc3)o2)cc1`, the max response was -3.98%.
Take `COc1cc(-c2noc(C3CCCN(S(=O)(=O)c4cccc(Cl)c4)C3)n2)cc(OC)c1OC` (stereo not given): the max response was -4.41%.
As for `CCn1ccnc1CN(C)Cc1nc(-c2ccc3c(c2)OCO3)no1`, the figure is 28.4% (active); as for `Nc1nonc1-n1nnc(C(=O)N/N=C/C2CCCCC2)c1-c1ccccc1`, -3.53%.
Take `Cc1nc2ccccc2c(-c2ccccc2)c1C(=O)c1ccccc1`: the max response is -4.4%.
On to `Cc1cccc([C@@H]2[C@@H]3C(=O)N(C)C(=O)[C@@H]3[C@@H]3C(=O)Nc4ccccc4C(=O)N23)c1`, for which the max response was 1.14%.
As for `O=C(Nc1nnc(C2=COCCO2)o1)c1ccc([N+](=O)[O-])s1`, the figure is -2.32%; as for `CCc1ccc(C(=O)NC(=S)Nc2ccccc2N2CCOCC2)cc1`, 12.1%; as for `CCN(CC)C(=O)CSc1nnc(-c2cnccn2)n1-c1ccc(C)cc1`, 0.416%.
`Cc1nc2cc3c(cc2s1)OCO3`: the max response was -2.58%.
As for `COc1ccc(OC)c2[nH]c(=O)c(CCNC(=O)C(=O)c3c[nH]c4ccccc34)cc12`, the figure is -1.63%; as for `CC(C)C(C)(C#N)NC(=O)CSc1nc2scc(-c3ccccc3)c2c(=O)[nH]1` (stereo not given), -4.09%.
In the case of `O=C(c1cccs1)N1CCCC(c2nc(-c3ccc(F)cc3)no2)C1` (stereo not given) it was 26.6% (active).

These data come from PubChem BioAssay AID2314 (National Center for Advancing Translational Sciences (NCATS), 2010).
